# Reference: ChEMBL document CHEMBL3988442, “University of Dundee, Small-Polar-MMV Screening Library” (2021)
# For some of these results: Potency and affinity values are given separately.
# What was measured:
# Parameters in all cases: scale not given: direction of the effect not stated beside the values
# [1] = target: Protein translocase subunit SecA (Escherichia coli (strain K12)) (UniProt P10408); test: Assay to Identify E. coli SecA ATPase Inhibitors; type: functional; settings: 30 µM
# [2] = target: T1, Ubiquitin-activating enzyme e1, putative (Leishmania donovani (strain BPK282A1)) (UniProt E9BSI1); test: Leishmania donovani Ubiquitin Activating Enzyme (LdE1); type: functional; settings: 30 µM
# T1 sequence (whole entry): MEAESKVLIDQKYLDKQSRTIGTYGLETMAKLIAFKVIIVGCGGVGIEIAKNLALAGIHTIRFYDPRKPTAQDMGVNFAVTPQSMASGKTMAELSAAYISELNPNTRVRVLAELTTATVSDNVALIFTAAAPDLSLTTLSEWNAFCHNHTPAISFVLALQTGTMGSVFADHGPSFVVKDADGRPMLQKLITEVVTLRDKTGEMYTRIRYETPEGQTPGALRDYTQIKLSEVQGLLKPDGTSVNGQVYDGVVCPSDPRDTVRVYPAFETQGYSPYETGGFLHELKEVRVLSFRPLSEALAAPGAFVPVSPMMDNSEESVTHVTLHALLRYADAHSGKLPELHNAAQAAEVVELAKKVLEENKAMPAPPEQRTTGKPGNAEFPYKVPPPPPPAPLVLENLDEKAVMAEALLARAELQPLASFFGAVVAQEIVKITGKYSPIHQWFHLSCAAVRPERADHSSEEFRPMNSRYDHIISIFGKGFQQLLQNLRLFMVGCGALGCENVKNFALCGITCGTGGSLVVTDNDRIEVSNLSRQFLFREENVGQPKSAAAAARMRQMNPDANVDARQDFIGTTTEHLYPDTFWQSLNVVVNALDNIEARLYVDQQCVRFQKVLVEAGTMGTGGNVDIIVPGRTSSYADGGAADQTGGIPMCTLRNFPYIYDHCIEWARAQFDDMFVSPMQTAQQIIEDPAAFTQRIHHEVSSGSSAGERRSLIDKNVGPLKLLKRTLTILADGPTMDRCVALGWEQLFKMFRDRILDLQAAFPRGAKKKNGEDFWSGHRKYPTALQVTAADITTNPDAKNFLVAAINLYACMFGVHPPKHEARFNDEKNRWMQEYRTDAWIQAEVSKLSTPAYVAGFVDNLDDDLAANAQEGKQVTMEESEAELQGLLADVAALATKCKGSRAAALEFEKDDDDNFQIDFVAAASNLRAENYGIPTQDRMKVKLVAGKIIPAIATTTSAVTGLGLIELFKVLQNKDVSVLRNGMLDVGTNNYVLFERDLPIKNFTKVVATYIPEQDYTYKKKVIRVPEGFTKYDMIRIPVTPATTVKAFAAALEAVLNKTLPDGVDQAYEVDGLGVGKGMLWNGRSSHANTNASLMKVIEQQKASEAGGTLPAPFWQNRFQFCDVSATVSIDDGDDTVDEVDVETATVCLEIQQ
# [3] = target: AMP-activated protein kinase, AMPK (Homo sapiens) (UniProt P54646+O43741+P54619+Q9UGJ0+Q9Y478+Q13131+Q9UGI9); test: AMP-dependent Kinase enzyme assay. An in vitro enzyme assay that detects ADP turnover that is directly proportional to AMPK activity. This uses naive AMPK that is activated during the assay with MK-8722; type: functional; settings: 30 µM
# [4] = target: Sialic acid-binding Ig-like lectin 9 (Homo sapiens) (UniProt Q9Y336); test: Hs-Siglec9 ALPHAscreen SOP 20170721; settings: 10 µM
# [5] = test system: Trypanosoma cruzi; test: Trypanosoma cruzi phosphomannomutase and mannose-1-phosphate guanylyltransferase assay; type: functional; settings: 10 µM
# [6] = target: T2, Arginase-2, mitochondrial (Homo sapiens) (UniProt P78540); test: in vitro enzyme assay to detect the production of urea directly proportional to the activity of Arginase II; type: functional; settings: 33.3 µM; further: in the data most compounds retested in dose-response had high values
# T2 sequence (whole entry): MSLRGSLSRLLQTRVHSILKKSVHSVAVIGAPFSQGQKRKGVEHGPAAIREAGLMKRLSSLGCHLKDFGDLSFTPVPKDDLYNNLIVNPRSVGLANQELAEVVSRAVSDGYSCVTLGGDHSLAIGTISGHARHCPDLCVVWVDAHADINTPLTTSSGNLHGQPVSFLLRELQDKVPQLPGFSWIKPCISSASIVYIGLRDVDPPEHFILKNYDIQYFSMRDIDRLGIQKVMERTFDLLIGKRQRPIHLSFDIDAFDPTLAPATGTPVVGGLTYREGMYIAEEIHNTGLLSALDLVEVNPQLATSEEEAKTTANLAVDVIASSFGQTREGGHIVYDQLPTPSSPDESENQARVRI
# [7] = target: T3, Proteasome subunit beta (Trypanosoma cruzi) (UniProt O96673); test: Trypanosoma cruzi proteasome chymotrypsin-like activity (TcProtChymo) assay.; further: in the data most compounds retested in dose-response had high values; type: functional; settings: 9.37 µM
# T3 sequence (whole entry): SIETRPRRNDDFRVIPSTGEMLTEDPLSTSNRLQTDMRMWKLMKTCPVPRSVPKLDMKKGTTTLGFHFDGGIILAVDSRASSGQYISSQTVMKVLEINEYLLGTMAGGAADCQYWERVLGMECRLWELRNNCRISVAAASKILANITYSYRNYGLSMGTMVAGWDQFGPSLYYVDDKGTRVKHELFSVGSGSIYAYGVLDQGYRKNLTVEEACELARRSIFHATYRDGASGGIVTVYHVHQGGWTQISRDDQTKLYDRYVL
# [8] = organism: Homo sapiens; test: To identify inhibition of the IFN signalling (Jak-Stat) pathway via expression of an eGFP reporter gene under the control of an IFN-stimulated response element (ISRE) containing MxA promoter.; type: functional; settings: 30 µM
# [9] = target: T4, Tyrosyl-tRNA synthetase, putative (Trypanosoma cruzi (strain CL Brener)) (UniProt Q4DSP6); test: Trypanosoma cruzi tyrosyl tRNA synthetase (TcYRS) _High Tyrosine SOP; type: functional; settings: 30 µM; further: in the data most compounds retested in dose-response had high values
# T4 sequence (whole entry): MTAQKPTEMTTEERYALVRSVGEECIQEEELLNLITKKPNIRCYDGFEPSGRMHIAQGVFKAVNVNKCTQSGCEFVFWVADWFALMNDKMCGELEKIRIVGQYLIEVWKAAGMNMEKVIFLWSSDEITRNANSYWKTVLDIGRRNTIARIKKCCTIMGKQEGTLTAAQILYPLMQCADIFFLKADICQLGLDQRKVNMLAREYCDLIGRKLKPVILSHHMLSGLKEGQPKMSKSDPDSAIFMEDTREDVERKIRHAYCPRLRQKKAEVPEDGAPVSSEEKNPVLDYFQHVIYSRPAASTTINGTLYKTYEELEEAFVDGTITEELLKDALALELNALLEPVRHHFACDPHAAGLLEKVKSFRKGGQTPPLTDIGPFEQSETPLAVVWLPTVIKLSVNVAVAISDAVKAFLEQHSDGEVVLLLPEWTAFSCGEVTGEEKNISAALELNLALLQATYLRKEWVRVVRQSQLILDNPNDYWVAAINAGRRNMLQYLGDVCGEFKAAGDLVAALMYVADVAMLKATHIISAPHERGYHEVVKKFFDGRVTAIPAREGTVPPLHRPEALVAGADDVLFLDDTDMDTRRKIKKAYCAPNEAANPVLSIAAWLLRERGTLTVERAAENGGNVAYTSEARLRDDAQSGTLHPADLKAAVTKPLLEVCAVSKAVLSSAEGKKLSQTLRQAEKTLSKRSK
# [10] = target: T4, Tyrosyl-tRNA synthetase, putative (Trypanosoma cruzi (strain CL Brener)); test: Trypanosoma cruzi tyrosyl tRNA synthetase (TcYRS) SOP; type: functional; settings: 30 µM
# [11] = target: Chromo domain-containing protein 1 (Saccharomyces cerevisiae (strain ATCC 204508 / S288c) (Baker's yeast)) (UniProt P32657); test: ScCHD-1 Enzyme Inhibition Assay; type: functional; settings: 30 µM; further: in the data most compounds retested in dose-response had high values
# Sequence of Chromo domain-containing protein 1 (Saccharomyces cerevisiae (strain ATCC 204508 / S288c) (Baker's yeast)) (P32657 whole entry, the tested form may be a part): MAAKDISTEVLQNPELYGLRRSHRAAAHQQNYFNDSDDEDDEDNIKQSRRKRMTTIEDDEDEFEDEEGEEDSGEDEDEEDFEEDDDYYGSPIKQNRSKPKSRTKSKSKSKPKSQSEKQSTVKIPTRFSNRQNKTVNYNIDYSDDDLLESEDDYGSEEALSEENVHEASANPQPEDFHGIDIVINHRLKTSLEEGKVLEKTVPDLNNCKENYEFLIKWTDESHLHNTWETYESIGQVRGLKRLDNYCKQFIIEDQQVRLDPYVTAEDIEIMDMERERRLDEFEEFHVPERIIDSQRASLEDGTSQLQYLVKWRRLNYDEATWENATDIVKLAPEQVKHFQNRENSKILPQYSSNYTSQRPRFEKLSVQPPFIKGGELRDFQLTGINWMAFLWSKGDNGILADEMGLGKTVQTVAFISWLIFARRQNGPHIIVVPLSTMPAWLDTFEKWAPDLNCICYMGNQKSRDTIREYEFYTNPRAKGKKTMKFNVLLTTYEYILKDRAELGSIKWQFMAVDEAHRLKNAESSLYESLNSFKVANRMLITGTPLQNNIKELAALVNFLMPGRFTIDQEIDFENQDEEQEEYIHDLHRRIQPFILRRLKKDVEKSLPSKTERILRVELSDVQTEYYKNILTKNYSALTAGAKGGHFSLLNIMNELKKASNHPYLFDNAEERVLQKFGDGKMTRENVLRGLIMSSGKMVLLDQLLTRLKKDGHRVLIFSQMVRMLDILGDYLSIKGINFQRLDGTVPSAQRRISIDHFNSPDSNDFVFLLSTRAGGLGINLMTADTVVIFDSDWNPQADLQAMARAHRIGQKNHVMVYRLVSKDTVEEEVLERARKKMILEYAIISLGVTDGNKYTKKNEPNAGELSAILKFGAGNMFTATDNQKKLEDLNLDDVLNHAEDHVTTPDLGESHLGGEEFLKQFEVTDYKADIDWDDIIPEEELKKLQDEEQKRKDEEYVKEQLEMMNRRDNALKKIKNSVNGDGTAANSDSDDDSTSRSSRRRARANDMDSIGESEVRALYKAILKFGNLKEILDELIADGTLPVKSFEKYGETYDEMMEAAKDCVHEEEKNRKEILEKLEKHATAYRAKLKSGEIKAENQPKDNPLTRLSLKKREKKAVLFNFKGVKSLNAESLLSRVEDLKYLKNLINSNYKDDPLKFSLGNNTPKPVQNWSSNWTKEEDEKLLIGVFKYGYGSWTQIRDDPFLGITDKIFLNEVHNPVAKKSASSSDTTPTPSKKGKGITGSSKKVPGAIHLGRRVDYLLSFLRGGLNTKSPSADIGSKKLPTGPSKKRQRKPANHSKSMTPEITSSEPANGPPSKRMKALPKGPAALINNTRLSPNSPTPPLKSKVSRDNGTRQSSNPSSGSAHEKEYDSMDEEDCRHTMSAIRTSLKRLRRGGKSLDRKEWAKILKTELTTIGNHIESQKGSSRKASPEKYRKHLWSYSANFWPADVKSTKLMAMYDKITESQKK
# Sequence of Protein translocase subunit SecA (Escherichia coli (strain K12)) (P10408 whole entry): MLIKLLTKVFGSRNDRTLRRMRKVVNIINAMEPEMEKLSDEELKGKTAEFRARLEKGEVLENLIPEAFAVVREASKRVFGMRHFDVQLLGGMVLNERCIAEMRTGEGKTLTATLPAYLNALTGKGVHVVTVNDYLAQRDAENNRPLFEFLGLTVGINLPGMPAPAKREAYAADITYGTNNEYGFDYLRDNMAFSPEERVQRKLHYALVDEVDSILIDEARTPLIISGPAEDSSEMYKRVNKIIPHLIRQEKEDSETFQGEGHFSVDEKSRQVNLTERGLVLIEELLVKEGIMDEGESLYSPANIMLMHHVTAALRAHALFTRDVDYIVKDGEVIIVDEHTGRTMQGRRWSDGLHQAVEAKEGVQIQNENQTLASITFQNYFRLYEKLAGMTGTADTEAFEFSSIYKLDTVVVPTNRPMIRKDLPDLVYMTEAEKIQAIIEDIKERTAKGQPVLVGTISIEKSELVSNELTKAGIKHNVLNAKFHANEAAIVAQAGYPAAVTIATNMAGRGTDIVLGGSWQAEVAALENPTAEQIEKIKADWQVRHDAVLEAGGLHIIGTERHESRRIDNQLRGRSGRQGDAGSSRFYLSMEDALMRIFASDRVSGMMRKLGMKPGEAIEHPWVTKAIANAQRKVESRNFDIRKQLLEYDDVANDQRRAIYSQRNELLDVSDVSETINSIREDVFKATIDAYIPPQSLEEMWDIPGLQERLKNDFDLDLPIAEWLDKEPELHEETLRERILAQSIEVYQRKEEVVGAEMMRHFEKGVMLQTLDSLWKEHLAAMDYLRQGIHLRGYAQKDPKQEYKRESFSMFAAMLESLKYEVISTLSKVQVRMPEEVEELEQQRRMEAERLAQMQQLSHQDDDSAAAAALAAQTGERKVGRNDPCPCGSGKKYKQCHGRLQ
# Sequence of Sialic acid-binding Ig-like lectin 9 (Homo sapiens) (Q9Y336 whole entry): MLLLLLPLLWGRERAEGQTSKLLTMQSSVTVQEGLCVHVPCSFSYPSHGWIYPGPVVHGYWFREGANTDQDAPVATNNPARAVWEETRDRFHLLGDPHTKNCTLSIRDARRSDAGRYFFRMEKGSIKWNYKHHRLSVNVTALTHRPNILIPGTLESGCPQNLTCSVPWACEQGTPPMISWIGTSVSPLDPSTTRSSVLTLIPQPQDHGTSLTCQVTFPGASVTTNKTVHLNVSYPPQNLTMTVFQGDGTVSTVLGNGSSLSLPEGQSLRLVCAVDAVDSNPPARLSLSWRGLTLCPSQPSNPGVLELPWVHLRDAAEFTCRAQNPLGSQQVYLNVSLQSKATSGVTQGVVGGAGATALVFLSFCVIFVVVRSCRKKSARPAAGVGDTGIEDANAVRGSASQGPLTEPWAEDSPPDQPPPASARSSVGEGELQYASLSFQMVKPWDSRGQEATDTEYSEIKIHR
Structure (SMILES),Percent Effect [1] [%],Percent Effect [2] [%],Percent Effect [3] [%],Percent Effect [4] [%],Percent Effect [5] [%],Percent Effect [6] [%],Percent Effect [7] [%],Percent Effect [8] [%],Percent Effect [9] [%],Percent Effect [10] [%],Percent Effect [11] [%]
Cc1ccccc1-c1cncc(C2CCN(C)CC2)n1,-3.38,-6.76,8.25,2.29,5.73,-1.62,-0.624,-1.24,5.38,3.9,-11.8
NC(=O)C1CCN(Cn2nc(-c3ccc(F)cc3)oc2=O)CC1,-3.92,2.6,9.43,0.452,-22.7,4.14,22,24.3,-1.07,1.24,-2.23
O=C(c1ccnnc1)N1C[C@@H]2CC[C@H](Oc3cccc(F)c3)[C@@H]2C1,-4.43,-1.35,15.2,-2.19,-6.13,1.16,2.34,-7.87,1.07,-3.9,-7.63
Cn1cc(C(=O)NCC2CCN(C(=O)NCC(F)(F)F)CC2)cn1,-2.53,16.5,-6.78,1.59,-0.308,0.645,11,16,8.33,12.7,-22.3
COC(=O)c1cc(C(=O)N2CCCCCC2)n(-c2ccccc2)n1,-5.27,2.63,0.404,4.54,-5.08,1.92,-3.51,18.4,2.45,9.76,-1.11
CC(C)Nc1nc2c(cc1C(=O)NCC1CC1)CCNCC2,-1.6,10.7,6.52,7.51,-2.9,-29.2,8.55,-6.96,7.29,5,-10.3
CN(Cc1cn2c(n1)CN(C(=O)CC1CC1)CC2)Cc1ccco1,-3.7,2.67,8.42,1.6,-0.197,8.16,-3.44,20.3,5.32,14.1,-0.584
O=C1CC(c2cccs2)c2snc(C(=O)O)c2N1 (configuration not stated),-2.26,4.17,-2.53,8.18,4.76,3.09,2.63,1.26,2.1,5.13,-3.46
COCCCNC(=O)CN1CCCC1c1c(C)nn(C)c1Cl (configuration not stated),-8,8.86,-7.07,-3.46,2.15,2.37,7.38,-0.237,1.04,-7.59,-25.1
CCN1CCN(C(=O)C(C)N2CCN(Cc3nccn3C)CC2)CC1 (configuration not stated),-3.29,2.7,-1.16,6.16,6.59,-4.99,1.08,-7.4,0.99,3.66,2.46
CC(COc1ccccc1)NCc1nc(-c2cccnc2)no1 (configuration not stated),-2.6,6.94,-4.69,0.164,1.85,3.09,6.14,5.92,3.16,10.3,-2.08
COCCN1CCC2(CC1)CN(C(=O)N(C)C)c1ccc(C)cc12,-5.7,5.41,-1.76,-3.94,-3.62,2.23,6.83,12.1,0,5.13,0.0767
O=C(NC[C@@H]1CCCN1)c1cc(COc2cccc(C(F)(F)F)c2)[nH]n1,-1.63,9.72,-0.951,10.3,2.62,21.6,6.32,-13.9,4.21,7.69,-1.17
O=C(CCc1ccc(Cl)s1)N1CCCC(n2cncn2)C1 (configuration not stated),-2.21,-2.53,3.52,6.43,-0.0944,5.32,-3.36,-2.4,0.493,-1.27,0.688
COc1ccc2c(c1)C1(CCN(Cc3ccncc3)CC1)N(C)CC2,-3.01,7.79,2.38,7.8,-3.06,0.645,14.4,-6.76,0,3.85,-8.34
COC(=O)CCC(=O)N1CCc2[nH]nc(-c3ccc4c(c3)OCO4)c2C1,-2.09,8.11,6.85,21.3,5.18,11.2,0.258,-7.33,2.15,6.17,-11.9
CCc1nccn1C1CCCN(C(=O)c2ccc3[nH]c(=O)[nH]c3c2)C1 (configuration not stated),-10.8,7.79,-15.1,18.9,8.24,2.85,5.41,14.2,8.74,21.9,-4.1
